Assay results as given in PubChem BioAssay (NCI).
Compounds without any hit were thinned out: in the full panel of roughly 83,000, 20% have a hit.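 The test compound was applied at a single concentration to cells in 96-well plates for 48 hours, and percent growth was recorded.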 Values without a mark were called inactive. Calls of active or inactive are those of the source. Rule for the calls: active = growth percent below 10; inactive = the rest.

Key:
Experiment in all cases: NCI-60 one-dose screen, 48 h (100 = growth as untreated, 0 = no growth, -100 = all killed)
Details in all cases: 10 µM unless noted
NCI-H23 lung = system: NCI-H23 lung
NCI-H226 lung = system: NCI-H226 lung
NCI-H322M lung = system: NCI-H322M lung
HOP-62 NSCLC = system: HOP-62 NSCLC
NCI-H460 lung = system: NCI-H460 lung
HOP-92 NSCLC = system: HOP-92 NSCLC
NCI-H522 lung = system: NCI-H522 lung
A549/ATCC NSCLC = system: A549/ATCC NSCLC
786-0 renal = system: 786-0 renal
COLO 205 colon = system: COLO 205 colon
DU-145 prostate = system: DU-145 prostate
K-562 leukemia = system: K-562 leukemia
MALME-3M melanoma = system: MALME-3M melanoma
MDA-MB-231 breast = system: MDA-MB-231 breast
RXF 393 renal = system: RXF 393 renal
SF-268 CNS = system: SF-268 CNS
SF-295 CNS = system: SF-295 CNS
SF-539 CNS = system: SF-539 CNS
UACC-257 melanoma = system: UACC-257 melanoma
M14 melanoma = system: M14 melanoma

Structure (SMILES) | growth (NCI-H23 lung) | growth (NCI-H226 lung) | growth (NCI-H322M lung) | growth (HOP-62 NSCLC) | growth (NCI-H460 lung) | growth (HOP-92 NSCLC) | growth (NCI-H522 lung) | growth (A549/ATCC NSCLC) | growth (786-0 renal) | growth (COLO 205 colon) | growth (DU-145 prostate) | growth (K-562 leukemia) | growth (MALME-3M melanoma) | growth (MDA-MB-231 breast) | growth (RXF 393 renal) | growth (SF-268 CNS) | growth (SF-295 CNS) | growth (SF-539 CNS) | growth (UACC-257 melanoma) | growth (M14 melanoma)
CCOC(=O)c1c[nH][nH]c1=O | 93.4% | 101% | 122% | 89.2% | 106% | 111% | 103% | 125% | 94.3% | 124% | 117% | 116% | 129% | 108% | 110% | 110% | 112% | 94.9% | 59.1% | 96.5%
Nc1ncc([N+](=O)[O-])cn1 | 102% | 103% | 95% | 103% | 111% | 93.7% | 71.2% | 90.1% | 105% | 119% | 104% | 108% | 103% | 98.4% | 110% | 98.4% | 105% | 105% | 84.7% | 100%
OCCNc1ccccc1 | 95.6% | 97.7% | 104% | 105% | 106% | 92.7% | 99.5% | 103% | 99.9% | 107% | 103% | 104% | 102% | 104% | 109% | 97.2% | 108% | 95.9% | 108% | 97.8%
CC(=O)c1cccs1 | 93.8% | 98.8% | 97.7% | 83.8% | 104% | 90.8% | 89.3% | 92% | 95.1% | 116% | 109% | 108% | 115% | 101% | 96.6% | 103% | 97.3% | 95.6% | 96.3% | 102%
CCCCc1ccc2nc(NC(=O)OC)[nH]c2c1 | 14.1% | 63.4% | 50.2% | 24.2% | 2.11% (active) | 60.7% | -9.52% (active) | 18.4% | 16.5% | -45.8% (active) | -2.08% (active) | -20.4% (active) | 48.1% | 13% | 20.9% | 28.8% | -5.83% (active) | -51.1% (active) | 69% | 8.08% (active)
O=[N+]([O-])c1ccc(-c2nc(N(CCO)CCO)c3ccccc3n2)o1 | -64.9% (active) | -24.7% (active) | -31% (active) | -20.7% (active) | -41.6% (active) | -44.8% (active) | -54% (active) | -0.496% (active) | -40.4% (active) | -87.1% (active) | -22.8% (active) | 4.2% (active) | -74.5% (active) | -6.61% (active) | -87.1% (active) | -16.2% (active) | -32.1% (active) | -48.9% (active) | -36.3% (active) | -90% (active)
Cc1ccc(/C=N/NC(N)=S)s1 | 99.7% | 99.1% | 98.9% | 102% | 103% | 100% | 105% | 109% | 109% | 104% | 110% | 103% | 108% | 104% | 99.3% | 98.7% | 105% | 97.6% | 109% | 102%
CC(=O)N=c1ccc2nc3c(cc(N)c4ccccc43)oc-2c1 | -27.8% (active) | 80.4% | 3.7% (active) | 1.21% (active) | -41.2% (active) | -56.9% (active) | -78.1% (active) | 11.2% | -43.8% (active) | -84.6% (active) | -96% (active) | -55.7% (active) | -67.3% (active) | -9.2% (active) | 14% | -11.1% (active) | -65.7% (active) | -71.2% (active) | -81.5% (active) | -68.8% (active)
